Results with a measured potency or affinity are listed apart. A number with no mark means an inactive call.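 The calls were made as follows: active = compounds whose fitted half-maximal cell-killing dose is no more than twice the top tested dose; inconclusive = flat moderate loss of cell viability, or an unreliable curve fit; inactive = the rest.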
Test: HeLa cell cytotoxicity, dose response, cytotoxicity control, ATP luminescence, dry powder (AID 652117)
Conditions: HeLa viability, CellTiter-Glo ATP luminescence, 48 h; series mostly up to 26 µM; activity change, negative = cytotoxicity: at the top concentration

SMILES	activity change, negative = cytotoxicity [%]
C=CCOc1ccc(CN2CCC(CCOc3ccccc3)(C(=O)OCC)CC2)cc1Cl	-16.3
C=CCOc1ccc(CN2CCC(CCOc3ccccc3)(C(=O)NCC)CC2)cc1Cl	0.968
C/C1=C\C[C@H](OC(=O)c2ccc(O)cc2)/C(C)=C/[C@@H](O)C(C)(C)CCC1	-11.7
CCOC(=O)C1(CCOc2ccccc2)CCN(Cc2ccc(O)cc2)CC1	-15.3
CCOC(=O)C1CCN(C(=O)OC(C)(C)C)CC1	1.94
C/C1=C\[C@@H](O)C(C)(C)CCCC2(C)OC2C[C@@H]1OC(=O)c1ccc(O)cc1 (stereo partly drawn)	-15.2
O=C(N1CCCC1)C1(CCOc2ccccc2)CCN(Cc2ccc(O)c(Cl)c2)CC1	-4.71
CCOC(=O)C1(CCOc2ccccc2)CCN(C(=O)c2ccc(O)c(Cl)c2)CC1	-7.6

Source: PubChem BioAssay AID652117 (Broad Institute, 2013)
